# Measurements: PubChem BioAssay
# Active and inactive are the calls of the source. Unless noted, no rule for the calls is given here.
# Tests used:
# [1] = compound effects on lung adenocarcinoma cell viability – A549, calcein-AM fluorescence, 48 h, basal, profiling panel (AID 1162); conditions: higher = more signal; also: test concentration not given here
# [2] = compound effects on differentiated 3T3-L1 adipocyte viability – cell-based, 3T3-L1 adipocytes, calcein-AM fluorescence, 48 h, basal, profiling panel (AID 1163); conditions: 3T3-L1 adipocytes viability, higher = more signal; also: test concentration not given here
# [3] = compound effects on hepatocellular carcinoma cell viability – HepG2, calcein-AM fluorescence, 48 h, basal, profiling panel (AID 1164); conditions: higher = more signal; also: test concentration not given here
# [4] = compound effects on multiple myeloma cell viability – MM1S, calcein-AM fluorescence, 48 h, basal, profiling panel (AID 1165); conditions: higher = more signal; also: test concentration not given here
# [5] = calcein-AM signal in unstimulated myeloma cells – cell-based, calcein-AM fluorescence, 48 h, PK04 Diversity Set, profiling panel (AID 1166); conditions: RPMI8226 myeloma viability, higher = more signal;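 also: cells grown under basal conditions without added stimulus; test concentration not given here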
# [6] = JC-1 mitochondrial signal, unstimulated HepG2 cells – cell-based, JC-1 fluorescence, 24 h, 100 nL compound, profiling panel (AID 1167); conditions: HepG2 mitochondrial potential, higher = more signal; also: test concentration not given here
# [7] = JC-1 mitochondrial signal, unstimulated adipocytes – cell-based, JC-1 fluorescence, 3T3-L1 adipocytes, 24 h, 100 nL compound, profiling panel (AID 1168); conditions: JC-1 mitochondrial fluorescence, higher = more signal, called active from +8 up or from −8 down; also: test concentration not given here
# [8] = JC-1 mitochondrial signal, unstimulated myeloma cells – cell-based, JC-1 fluorescence, RPMI8226, 24 h, 100 nL compound, profiling panel (AID 1169); conditions: JC-1 mitochondrial potential fluorescence, higher = more signal; also: test concentration not given here
# [9] = JC-1 mitochondrial signal, unstimulated MM1S myeloma – cell-based, JC-1 fluorescence, 24 h, 100 nL compound, profiling panel (AID 1170); conditions: MM1S mitochondrial potential, higher = more signal; also: test concentration not given here
# [10] = resazurin metabolic signal in A549 cells – cell-based, resazurin fluorescence, 24 h, PK04 Diversity Set, profiling panel (AID 1171); conditions: A549 viability, higher = more signal, called active from +8 up or from −8 down; also: test concentration not given here
# [11] = resazurin metabolic signal in HepG2 cells – cell-based, resazurin fluorescence, 24 h, PK04 Diversity Set, profiling panel (AID 1172); conditions: HepG2 viability, higher = more signal; also: test concentration not given here
# [12] = budding yeast growth changes without added modifier – OD600, strain BY4716, 24 h, basal condition, primary screen (AID 1173); conditions: S. cerevisiae BY4716 growth, OD600, 24 h; higher = more signal, called active from +8 up or from −8 down
# [13] = viability profiling in MM1S myeloma cells – cell-based, resazurin fluorescence, basal, 24 h, PK04 Diversity Set, profiling panel (AID 1174); conditions: higher = more signal, called active from +8 up or from −8 down; also: test concentration not given here
# [14] = molecular target: Dihydroorotate dehydrogenase (quinone), mitochondrial (Plasmodium falciparum (isolate 3D7)) (UniProt Q08210); assay: inhibition of P. falciparum DHODH – biochemical, C-terminal His tag, absorbance 600 nm, primary screen (AID 1175); conditions: PfDHODH enzyme, DCIP absorbance 600 nm; higher = more signal, called active from +8 up or from −8 down;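 also: recombinant parasite enzyme with a five histidine tag at its C terminus; test concentration not given here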
# Chain of Dihydroorotate dehydrogenase (quinone), mitochondrial (Plasmodium falciparum (isolate 3D7)) (Q08210 whole entry, looked up): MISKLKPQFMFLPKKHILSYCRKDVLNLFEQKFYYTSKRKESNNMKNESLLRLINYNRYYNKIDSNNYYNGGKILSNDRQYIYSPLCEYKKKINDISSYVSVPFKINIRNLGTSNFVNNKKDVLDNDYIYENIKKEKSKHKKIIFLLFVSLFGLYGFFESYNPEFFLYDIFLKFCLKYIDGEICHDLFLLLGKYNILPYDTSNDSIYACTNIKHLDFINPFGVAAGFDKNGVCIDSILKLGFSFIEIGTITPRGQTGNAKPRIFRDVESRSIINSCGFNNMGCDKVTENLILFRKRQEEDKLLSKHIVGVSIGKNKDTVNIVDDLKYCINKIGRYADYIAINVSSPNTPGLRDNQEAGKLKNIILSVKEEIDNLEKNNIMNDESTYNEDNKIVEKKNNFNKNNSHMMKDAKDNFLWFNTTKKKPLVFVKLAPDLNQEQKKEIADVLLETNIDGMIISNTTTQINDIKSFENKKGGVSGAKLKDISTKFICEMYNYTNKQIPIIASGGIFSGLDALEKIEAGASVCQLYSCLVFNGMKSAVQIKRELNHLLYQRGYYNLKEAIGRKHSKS
# [15] = inhibition of PAO1 biofilm formation – strain PAO1, LB-PBS medium, absorbance 600 nm, primary screen (AID 1176); also: test concentration not given here; conditions: P. aeruginosa PAO1 growth/biofilm, A600, 12 h; higher = more signal
# [16] = growth modulation of vineyard yeast isolate – strain RM11-1a, OD600, basal, 24 h, primary screen (AID 1177);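 also: cultures grown under basal conditions with no added stressor; test concentration not given here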; conditions: S. cerevisiae RM11-1a growth, OD600, 24 h; higher = more signal, called active from +8 up or from −8 down
# [17] = growth of efflux-deficient E. coli DRC39 – strain DRC39, OD650, 24 h, E. coli filamentation inducers, primary screen (AID 1178);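 also: growth measured as culture turbidity by optical density at 650 nm; test concentration not given here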; conditions: E. coli DRC39 acrAB, higher = more signal, called active from +8 up or from −8 down
# [18] = growth of efflux-deficient E. coli DRC39 – strain DRC39, OD650, 48 h, E. coli filamentation inducers, primary screen (AID 1179);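 also: screen aims at cell division blockers that make cells filament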; conditions: E. coli DRC39 delta-acrAB growth, higher = more signal, called active from +8 up or from −8 down
# [19] = viability profiling in RPMI8226 myeloma cells – cell-based, resazurin fluorescence, basal, 24 h, PK04 Diversity Set, profiling panel (AID 1180); conditions: higher = more signal;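 also: RPMI8826 multiple myeloma cell line at 5000 cells per well; test concentration not given here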
# [20] = molecular target: E3 ubiquitin-protein ligase XIAP (Homo sapiens) (UniProt P98170); assay: small molecules binding XIAP protein – biophysical, small-molecule microarray, fluorescence 635 nm, primary screen (AID 1181); conditions: higher = more signal;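 also: score merges 667 nm emission and signal to noise over triplicate slides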
# Chain of E3 ubiquitin-protein ligase XIAP (Homo sapiens) (P98170 whole entry, looked up): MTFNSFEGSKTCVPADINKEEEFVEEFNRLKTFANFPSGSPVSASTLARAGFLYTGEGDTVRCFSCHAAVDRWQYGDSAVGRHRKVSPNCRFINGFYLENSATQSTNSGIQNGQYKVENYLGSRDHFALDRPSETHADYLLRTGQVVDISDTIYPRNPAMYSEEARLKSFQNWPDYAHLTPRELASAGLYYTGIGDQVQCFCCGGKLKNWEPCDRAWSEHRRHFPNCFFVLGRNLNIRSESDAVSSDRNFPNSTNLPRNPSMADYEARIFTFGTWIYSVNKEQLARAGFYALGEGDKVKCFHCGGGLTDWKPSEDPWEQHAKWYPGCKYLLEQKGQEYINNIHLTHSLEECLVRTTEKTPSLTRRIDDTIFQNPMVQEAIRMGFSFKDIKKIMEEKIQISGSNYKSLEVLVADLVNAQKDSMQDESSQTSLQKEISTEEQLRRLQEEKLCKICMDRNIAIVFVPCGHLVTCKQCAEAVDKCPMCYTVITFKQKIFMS
SMILES,z-score [1],z-score [2],z-score [3],z-score [4],z-score [5],z-score [6],z-score [7],z-score [8],z-score [9],z-score [10],z-score [11],z-score [12],z-score [13],composite z-score [14],z-score [15],z-score [16],z-score [17],z-score [18],z-score [19],composite z-score [20]
COCCOC(=O)N1C(=O)[C@@]2(c3cc(C#CC4(O)CCCCCC4)ccc31)[C@H](C(=O)N1CCCCCCC1)[C@H]1C(=O)O[C@H](c3ccccc3)[C@H](c3ccccc3)N1[C@@H]2c1ccccc1OCCO,0.424,1.64,0.504,-0.658,-1.87,-0.679,0.656 (inactive),-0.658,-0.987,-1.1 (inactive),-0.449,0.71 (inactive),-0.297 (inactive),0.969 (inactive),1.07 (inactive),2.36 (inactive),-1.49 (inactive),-1.16 (inactive),-0.432,0.026
COc1ccc(C#Cc2ccc3c(c2)[C@]2(C(=O)N3)[C@H](c3ccc(O)cc3)N3[C@H](c4ccccc4)[C@H](c4ccccc4)OC(=O)[C@H]3[C@@H]2C(=O)NC[C@H](O)c2ccccc2)cc1,-1.1,0.72,-0.513,-3,-4.58,-1.8,1.94 (inactive),-1.12,-1.3,-0.475 (inactive),-0.689,1.81 (inactive),-2.56 (inactive),-3.64 (inactive),0.325 (inactive),2.71 (inactive),0.106 (inactive),0.105 (inactive),-4.1,-0.0749
COCCOC(=O)N1C(=O)[C@@]2(c3cc(C#CCC(C(=O)OC)C(=O)OC)ccc31)[C@H](c1ccccc1OCCO)N1[C@H](c3ccccc3)[C@H](c3ccccc3)OC(=O)[C@H]1[C@@H]2C(N)=O,0.597,0.0915,-1.58,-3.4,-4.17,-0.603,1.69 (inactive),-0.986,-1.84,-0.212 (inactive),-0.592,0.9 (inactive),-9.3 (active),0.47 (inactive),0.774 (inactive),1.97 (inactive),0.116 (inactive),0.857 (inactive),-7.24,-0.0874
COCC(=C=CC[C@@H](O)c1ccc(CO)o1)CCO,2.82,1.72,0.783,0.178,1.94,0.281,-0.24 (inactive),0.824,-1.08,0.559 (inactive),0.59,-3.07 (inactive),0.698 (inactive),-9.96 (active),0.862 (inactive),-3.85 (inactive),1.13 (inactive),1.1 (inactive),0.529,0.116
COCCOC(=O)N1C(=O)[C@@]2(c3cc(C#CCNC(N)=O)ccc31)[C@H](c1ccc(O)cc1)N1[C@H](c3ccccc3)[C@H](c3ccccc3)OC(=O)[C@H]1[C@@H]2C(=O)NC[C@H](O)c1ccccc1,-0.276,-0.202,0.108,0.208,-0.197,-1.48,-0.563 (inactive),0.326,-0.0292,-0.803 (inactive),-0.197,0.947 (inactive),0.302 (inactive),0.924 (inactive),0.69 (inactive),1.23 (inactive),0.248 (inactive),0.193 (inactive),-0.949,-0.0807
CO[C@H]1O[C@H](CO)[C@@H](OC(=O)Nc2ccc(Oc3ccccc3)cc2)[C@H](OC(=O)Nc2ccccc2)[C@H]1OC(=O)Nc1ccccc1,-1.63,0.547,-3.37,-2.24,-3.61,-0.684,1.2 (inactive),-1.31,-0.427,-3.41 (inactive),-2.18,-0.494 (inactive),-2.36 (inactive),-0.996 (inactive),1.97 (inactive),2.67 (inactive),1.57 (inactive),0.561 (inactive),-2.48,0.0668
NC(=O)NCC#Cc1ccc2c(c1)[C@]1(C(=O)N2)[C@H](C(=O)NC[C@H](O)c2ccccc2)[C@H]2C(=O)O[C@H](c3ccccc3)[C@H](c3ccccc3)N2[C@@H]1c1ccc(O)cc1,0.423,-1.13,-0.284,-1.32,0.579,-3.36,-2.46 (inactive),-1.16,-1.49,-0.471 (inactive),-0.0042,1.56 (inactive),-0.027 (inactive),0.389 (inactive),1.32 (inactive),2.12 (inactive),0.346 (inactive),0.0233 (inactive),-0.518,0.15
O=C1C2C=CC(C(O)c3ccc(B(O)O)cc3)N(Nc3ccccc3)C2C(=O)N1c1ccccc1 (stereo not given),-1.52,-0.305,-1.38,-1.74,-2.12,-2.75,-0.654 (inactive),-0.162,-0.613,-0.742 (inactive),-1.28,-0.841 (inactive),-1.35 (inactive),-0.395 (inactive),0.546 (inactive),0.0003 (inactive),0.17 (inactive),-0.346 (inactive),-1.59,0.0623
COc1cc2c(cc1OC)CN(C(=O)[C@@H]1[C@H]3C(=O)O[C@H](c4ccccc4)[C@H](c4ccccc4)N3[C@H](c3ccccc3OCCO)[C@@]13C(=O)Nc1ccc(C#CCNC(N)=O)cc13)CC2,1.12,1.62,0.871,0.52,0.625,-1.74,1.63 (inactive),-0.423,-0.322,-0.532 (inactive),0.0227,0.74 (inactive),-0.148 (inactive),-0.839 (inactive),2.93 (inactive),3 (inactive),1.13 (inactive),1.31 (inactive),0.088,0.153
